Screen size: about 5,500 compounds; about 2,000 (36%) were called active. Inconclusive results (about 18%) are left out. Rule as the data show it: active = normalized growth mostly below about 0.91 (no sharp cut-off); inconclusive = no clear call, values can overlap the other calls; inactive = mostly above about 0.92. This is one part of the list.
Experiment: chemical genetic growth profiling, strain panel (AID 1159580);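 also: tested at 20 µM; growth read once vehicle control cultures reached saturation at 30 °C; 1 = growth at the plate median or of vehicle wells; lower values mean less growth of the strain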
Conditions: growth OD

Measured: normalized growth

c1coc(CNc2ncnc3nc[nH]c23)c1
inactive: S. cerevisiae deletion strains, locus YJR075W, strain HOC1, hits give low values 1 | S. cerevisiae deletion strains, locus YKL009W, strain mrt4, hits give low values 1.03 | S. cerevisiae deletion strains, locus YKL068W, hits give low values 0.979 | S. cerevisiae deletion strains, locus YKL085W, strain MDH1 (second series), hits give low values 1.01 | S. cerevisiae deletion strains, locus YKL085W, strain MDH1, hits give low values 1.01 | S. cerevisiae deletion strains, locus YKL160W, strain elf1, hits give low values 1.02 | S. cerevisiae deletion strains, locus YKL190W, strain CNB1, hits give low values 0.994 | S. cerevisiae deletion strains, locus YKR001C, strain vps1, hits give low values 1 | S. cerevisiae deletion strains, locus YKR026C, strain gcn3, hits give low values 0.999 | S. cerevisiae deletion strains, locus YKR091W, strain srl3, hits give low values 0.994 | S. cerevisiae deletion strains, locus YLL001W, strain dnm1, hits give low values 1.01 | S. cerevisiae deletion strains, locus YLL026W, hits give low values 0.999 | S. cerevisiae deletion strains, locus YLL041C, strain sdh2, hits give low values 0.997 | S. cerevisiae deletion strains, locus YLR027C, strain aat2, hits give low values 1 | S. cerevisiae deletion strains, locus YLR039C, strain RIC1, hits give low values 1.01 | S. cerevisiae deletion strains, locus YLR058C, strain SHM2, hits give low values 1 | S. cerevisiae deletion strains, locus YLR102C, strain apc9, hits give low values 0.989 | S. cerevisiae deletion strains, locus YLR113W, strain HOG1, hits give low values 0.993 | S. cerevisiae deletion strains, locus YLR221C, strain rsa3, hits give low values 0.975 | S. cerevisiae deletion strains, locus YLR258W, strain gsy2, hits give low values 0.996 | S. cerevisiae deletion strains, locus YLR262C, strain YPT6 (second series), hits give low values 0.977 | S. cerevisiae deletion strains, locus YLR262C, strain YPT6, hits give low values 0.981 | S. cerevisiae deletion strains, locus YLR268W, strain sec22, hits give low values 0.97 | S. cerevisiae deletion strains, locus YLR320W, strain mms22, hits give low values 1 | S. cerevisiae deletion strains, locus YLR330W, strain CHS5, hits give low values 0.994 | S. cerevisiae deletion strains, locus YLR342W, strain FKS1 (second series), hits give low values 1.02 | S. cerevisiae deletion strains, locus YLR342W, strain FKS1, hits give low values 1.01 | S. cerevisiae deletion strains, locus YLR357W, strain rsc2, hits give low values 0.98 | S. cerevisiae deletion strains, locus YLR370C, strain arc18, hits give low values 0.993 | S. cerevisiae deletion strains, locus YLR371W, strain rom2, hits give low values 0.99 | S. cerevisiae deletion strains, locus YLR384C, strain iki3, hits give low values 1 | S. cerevisiae deletion strains, locus YLR418C, strain cdc73, hits give low values 1 | S. cerevisiae deletion strains, locus YML016C, strain PPZ1, hits give low values 1 | S. cerevisiae deletion strains, locus YML032C, strain rad52, hits give low values 0.993 | S. cerevisiae deletion strains, locus YML120C, strain ndi1, hits give low values 0.992 | S. cerevisiae deletion strains, locus YML124C, strain tub3, hits give low values 1 | S. cerevisiae deletion strains, locus YMR058W, strain fet3, hits give low values 0.998 | S. cerevisiae deletion strains, locus YMR078C, strain ctf18, hits give low values 0.994 | S. cerevisiae deletion strains, locus YMR125W, strain sto1, hits give low values 0.974 | S. cerevisiae deletion strains, locus YMR129W, hits give low values 0.988 | S. cerevisiae deletion strains, locus YMR205C, strain PFK2, hits give low values 1 | S. cerevisiae deletion strains, locus YMR223W, strain ubp8, hits give low values 1.02 | S. cerevisiae deletion strains, locus YMR231W, strain pep5, hits give low values 0.991 | S. cerevisiae deletion strains, locus YMR263W, strain SAP30, hits give low values 0.986 | S. cerevisiae deletion strains, locus YMR307W, strain GAS1, hits give low values 1.11 | S. cerevisiae deletion strains, locus YNL067W, strain RPL9B, hits give low values 0.983 | S. cerevisiae deletion strains, locus YNL071W, strain lat1, hits give low values 0.999 | S. cerevisiae deletion strains, locus YNL128W, strain TEP1, hits give low values 0.99 | S. cerevisiae deletion strains, locus YNL153C, strain GIM3, hits give low values 0.991 | S. cerevisiae deletion strains, locus YNL183C, strain NPR1, hits give low values 0.914 | S. cerevisiae deletion strains, locus YNL209W, strain ssb2, hits give low values 0.986 | S. cerevisiae deletion strains, locus YNL233W, strain BNI4, hits give low values 1.01 | S. cerevisiae deletion strains, locus YNL248C, strain rpa49, hits give low values 0.989 | S. cerevisiae deletion strains, locus YNL250W, strain rad50, hits give low values 0.995 | S. cerevisiae deletion strains, locus YNL271C, strain bni1, hits give low values 0.988 | S. cerevisiae deletion strains, locus YNL298W, strain CLA4, hits give low values 1 | S. cerevisiae deletion strains, locus YNL307C, strain MCK1, hits give low values 0.995 | S. cerevisiae deletion strains, locus YNL322C, strain KRE1 (second series), hits give low values 0.992 | S. cerevisiae deletion strains, locus YNL322C, strain KRE1, hits give low values 0.987 | S. cerevisiae deletion strains, locus YNR049C, strain mso1, hits give low values 0.999 | S. cerevisiae deletion strains, locus YNR052C, strain pop2, hits give low values 0.993 | S. cerevisiae deletion strains, locus YOL006C, strain TOP1, hits give low values 0.981 | S. cerevisiae deletion strains, locus YOL012C, strain htz1 0.989 | S. cerevisiae deletion strains, locus YOL147C, strain pex11, hits give low values 0.999 | S. cerevisiae deletion strains, locus YOR001W, strain rrp6, hits give low values 1.01 | S. cerevisiae deletion strains, locus YOR061W, strain CKA2, hits give low values 1 | S. cerevisiae deletion strains, locus YOR069W, strain VPS5, hits give low values 1 | S. cerevisiae deletion strains, locus YOR070C, strain gyp1, hits give low values 1 | S. cerevisiae deletion strains, locus YOR080W, strain dia2, hits give low values 0.995 | S. cerevisiae deletion strains, locus YOR083W, strain WHI5, hits give low values 1 | S. cerevisiae deletion strains, locus YOR106W, strain vam3, hits give low values 1 | S. cerevisiae deletion strains, locus YOR136W, strain idh2, hits give low values 0.996 | S. cerevisiae deletion strains, locus YOR144C, strain elg1, hits give low values 0.99 | S. cerevisiae deletion strains, locus YOR184W, strain ser1, hits give low values 0.997 | S. cerevisiae deletion strains, locus YOR231W, strain MKK1, hits give low values 0.998 | S. cerevisiae deletion strains, locus YOR265W, strain rbl2, hits give low values 0.996 | S. cerevisiae deletion strains, locus YOR270C, strain vph1, hits give low values 0.99 | S. cerevisiae deletion strains, locus YOR290C, strain snf2, hits give low values 0.991 | S. cerevisiae deletion strains, locus YOR316C, strain cot1, hits give low values 0.989 | S. cerevisiae deletion strains, locus YPL051W, strain arl3, hits give low values 0.996 | S. cerevisiae deletion strains, locus YPL055C, strain LGE1, hits give low values 0.978 | S. cerevisiae deletion strains, locus YPL078C, strain atp4, hits give low values 1.01 | S. cerevisiae deletion strains, locus YPL106C, strain sse1, hits give low values 0.995 | S. cerevisiae deletion strains, locus YPL240C, strain hsp82, hits give low values 1.02 | S. cerevisiae deletion strains, locus YPL241C, strain CIN2, hits give low values 1 | S. cerevisiae deletion strains, locus YPL256C, strain CLN2, hits give low values 0.965 | S. cerevisiae deletion strains, locus YPR119W, strain clb2, hits give low values 0.999 | S. cerevisiae deletion strains, locus YPR141C, strain kar3, hits give low values 0.981 | S. cerevisiae deletion strains, locus YPR163C, strain tif3, hits give low values 1 | S. cerevisiae deletion strains, locus YPR167C, strain met16, hits give low values 0.99 | S. cerevisiae deletion strains, strain wtn01, hits give low values 0.986 | S. cerevisiae strains, strain wild type, hits give low values 0.999
